# From PubChem BioAssay
# The entries come from a sample that favours hits as a whole.
# RmlCD inh mix: RmlC/RmlD inhibition, mixture screen. RmlC/RmlD coupled enzyme inhibition, 384-well mixture HTS. inhibition, % at 5.5 µM. actives 0.39% (n = 110,000); in the data active = inhibition above about 30%, passing the limit was not always enough; inconclusive = no clear call, values can overlap the other calls
# HIV RNase H inh-1: blocks HIV-1 RNase H cleavage of RNA/DNA duplex. P04585. RT-RNase H RNA/DNA duplex cleavage, fluorescence. inhibition, % at 10 µM. actives 1.9% (n = 65,000); in the data active = inhibition above about 50%
# HIV RNase H inh-2: confirmation of HIV-1 reverse transcriptase RNase H inhibitors; shares compounds with HIV RNase H inh-1; Recombinant RT RNase H, fluorescent RNA/DNA duplex cleavage; inhibition, % at 10 µM; actives 39% (n = 1,000); in the data active = inhibition above about 48%; inconclusive = no clear call, values can overlap the other calls
# The depositor's hits bear a star; ? = inconclusive; · = not tested or not shown.
SMILES,RmlCD inh mix,HIV RNase H inh-1,HIV RNase H inh-2
Cc1ccc(N(CC(=O)NCc2ccc(F)cc2)S(=O)(=O)c2cccs2)cc1,3,·,·
CC1(C(=O)NC2CCCCCCC2)CCC(=O)N1Cc1cccs1 (stereo not drawn),5,·,·
COc1ccc(N2CCN(Cc3cc(=O)oc4cc(C)c(Cl)c(C)c34)CC2)cc1,-15,72*,68*
COc1cc(-c2nn3c(C4CCCCC4)nnc3s2)cc(OC)c1OC,9,75*,29
COc1ccccc1-c1c(C#N)c(SCC(=O)N2CCCC2)nc(C)c1C(N)=O,4,65*,-2
Cc1ccc2cc(CN(C(=O)c3ccco3)c3ccccc3C)c(=O)[nH]c2c1,7,70*,39
c1cncc(-c2nn3c(Cn4cnc5ccccc54)nnc3s2)c1,-6,97*,68*
CC(C)NS(=O)(=O)c1ccc(OCC(=O)Nc2ccc(F)cc2F)cc1,32,·,·
CCCNC(=O)c1ccc2c(=O)n3c(-c4ccc(C)cc4)csc3nc2c1,20,·,·
C#CCOCCOCCOCCNc1nc(N2CCN(C(=O)[C@H](CCCCN)n3cc(C(N)CO)nn3)CC2)nc(N2CCN(C(=O)[C@H](CCCCN)n3cc(C(N)COC(=O)C(F)(F)F)nn3)CC2)n1 (stereo partly drawn),6,·,·
CCOC(=O)C[C@H]1c2cc(C(F)(F)F)ccc2S(=O)(=O)N1C(C)C,-11,·,·
N#Cc1c(N2CCCCC2)nc(N)c2c(N)nc3c(c12)CC(c1ccccc1)O3 (stereo not drawn),-13,·,·
COc1ccccc1NC(=O)c1sc(NC(=O)c2ccco2)c(C#N)c1C,4,·,·
O=C(OCN1C(=O)c2ccccc2C1=O)C1CCCCC1,-12,-30,·
CCCCN1CCCC1CNC(=O)c1cc(C#N)c2ccccc2c1OC (stereo not drawn),-10,·,·
CCOC(=O)C1=C(C)N(CCCC(=O)O)C(=O)NC1c1ccc2ccccc2c1 (stereo not drawn),0,·,·
CC1CC(C)CN(Cc2nc3c(c(=O)n(C)c(=O)n3C)n2Cc2ccccc2Cl)C1 (stereo not drawn),·,-2,·
Cc1ccc(-c2cc(C(=O)NC3=NCCS3)c3cc(Br)ccc3n2)o1,10,95*,80*
Cc1nc(-c2cccc(S(=O)(=O)N3CC(C)OC(C)C3)c2)cs1 (stereo not drawn),5,-11,·
CC(C)C1C(C#N)=C(N)SC(N)=C1C#N,131,-8,·
CC1(C)CC(=O)C2=C(C1)OC1=C(C(=O)CC(C)(C)C1)C2c1ccc(O)cc1O,-10,56*,-8
Cc1ccc(-n2c(=O)[nH]c3c(C(N)=O)nc(CC(C)C)nc32)cc1,-9,1,·
CCOc1cc2[nH]c(=O)n(CCC(=O)NCCc3ccc(OC)c(OC)c3)c(=O)c2cc1OCC,-5,0,·
Cc1cc(C)c2oc(-c3ccc(Cl)c(NC(=O)c4ccc(C#N)cc4F)c3)nc2c1,·,90*,73*
Cc1sc2nc(SCC(=O)NCc3ccco3)n(-c3ccccc3)c(=O)c2c1C,-9,27,·
SMILES,RmlCD inh mix,HIV RNase H inh-1,HIV RNase H inh-2
c1ccc(Cc2nnc3sc(-c4ccc5c(c4)OCO5)nn23)cc1,-12,85*,49
CCOC(=O)c1cnc(SCC(=O)Nc2sc(C)c(C)c2C#N)nc1N,3,63*,16
CCOc1ccc2c3c(c(=O)oc2c1OCC)CCCC3,3,·,·
O=C(c1ccc2c3c(cccc13)C(=O)N(O)C2=O)N1CCCCC1,3,80*,70*
O=C(C1CCN(S(=O)(=O)c2cccc3cccnc23)CC1)N1CCN(c2ccc(Cl)cc2)CC1,5,-39,·
Cc1ccc(C2C(C#N)=C(N)SC(N)=C2C#N)c(C)c1,-29,83*,4
O=C(O)C1CCN(S(=O)(=O)/C=C/c2ccccc2)CC1,-10,·,·
Cn1c(SCC(=O)Nc2ccc3c(c2)OCCO3)nnc1-c1ccccn1,11,-3,·
CCOc1ccccc1-c1nc(-c2ccc(NC(=O)c3ccc(Br)o3)cc2)no1,-14,7,·
Cc1cc(NC(=O)c2cc(-c3ccccc3)on2)n(-c2ccccc2)n1,-6,4,·
Nc1ccccc1C#CCCCCO,5,·,·
COC(=O)c1ccccc1NC(=O)c1sc(=S)n(C)c1N,9,87*,74*
COc1ccc(-c2cc(C(=O)Nc3cc(OC)c(OC)c(OC)c3)no2)cc1OC,-7,80*,25
C=CCCN(C(C(=O)OC)C(C)C)S(=O)(=O)c1ccccc1Br (stereo not drawn),-4,·,·
Cc1nnc(NC(=O)Cn2cnc3c2c(=O)n(C)c(=O)n3C)s1,7,·,·
Cc1c(C#N)c2ccccc2n1CC(=O)NC(C)c1ccccc1 (stereo not drawn),-1,·,·
S=C(c1ccc(-c2cccc(Cl)c2)o1)N1CCOCC1,-22,85*,1
NC(=O)c1cc(Cc2ccccc2)sc1NC(=O)c1ccco1,-3,89*,31
CCOC(=O)/C(C#N)=C/C1=C(N2CCCC2)CC(C)(CC)OC1 (stereo not drawn),-7,·,·
COc1ccc(S(=O)(=O)NC(C)C(=O)Nc2ccccc2C(F)(F)F)cc1 (stereo not drawn),70,·,·
CCOC(=O)CSC1=C(C#N)C(c2ccccc2)C(C(C)=O)=C(C)N1 (stereo not drawn),5,3,·
Cc1ccc(-n2c(N)c(C(=O)N3CCCCC3)sc2=S)cc1,7,95*,75*
O=c1c(O)c(-c2ccc(O)cc2O)oc2cc(O)cc(O)c12,·,75*,59*
COc1cc2[nH]c(=O)n(CCC(=O)N3CC=C(c4ccccc4)CC3)c(=O)c2cc1OC,-14,·,·
Cc1cc(C)nc(Nc2ccc(N3CCOCC3)cc2)n1,-1,4,·
SMILES,RmlCD inh mix,HIV RNase H inh-1,HIV RNase H inh-2
CC(=O)Nc1cc2c(cc1NC(=O)Cn1nc(-c3ccc4c(c3)OCCO4)ccc1=O)OCCO2,5,·,·
CCOc1ccc(C(=O)NCC2OCCc3ccccc32)cc1 (stereo not drawn),-10,·,·
N#CC1=C(N)SC(N)=C(C#N)C1c1cccc(Oc2ccccc2)c1,9,70*,39
CC(C)OC(=O)c1cc2ccccc2[nH]1,-10,·,·
O=C(NNC(=O)C(c1ccccc1)c1ccccc1)c1cccs1,2,·,·
COc1ccc(/C=N/NC(=O)CO/N=C(\C)c2cccs2)cc1,-4,·,·
CC1CCN(S(=O)(=O)c2ccc(NC(=O)Cn3nnc(-c4ccccc4F)n3)cc2)CC1,6,69*,39
CC(C)n1nc(C(=O)Nc2nnc(SCc3c(Cl)cccc3Cl)s2)c2ccccc2c1=O,-18,·,·
O=C(Nc1ccc(Cl)c(C(F)(F)F)c1)C1CCCN(S(=O)(=O)c2cnc[nH]2)C1 (stereo not drawn),-9,-6,·
c1ccc(OCc2nn3c(Cn4cnc5ccccc54)nnc3s2)cc1,8,38,·
CC(c1ccccc1)C1C(C#N)=C(N)OC2=C1C(=O)CC(C)(C)C2 (stereo not drawn),6,-7,·
CCCc1nnc(NC(=O)Cn2c(=O)sc3ccccc32)s1,-7,76*,18
COC(=O)C1=C[C@@H](C(=O)OC)[C@@H]2C3=C(C(=O)[C@@]2(C)NC(=O)c2ccccc2)[C@H](C)C(C(=O)OC)=C(C(=O)OC)[C@@H]3C1,-3,·,·
